These results are taken from the antibiotic and cytotoxicity screens of Wong et al. (2023).

The campaign covered roughly 39,000 compounds. About 3,300 (8.5%) were called active. Many of the other results were omitted from the sample, so actives are more common in it than they were.

For the assay, the system named is HepG2. Description: cytotoxicity call (relative viability < 0.9). To be noted: 10 µM.
Take `COCc1cn(CC[C@H]2CC[C@@H](NC(=O)CCN3CCCCC3)[C@@H](CO)O2)nn1`: the cytotoxicity call was “inactive”.
As for `COc1ccc(S(=O)(=O)Nc2ccc3c(c2)C(=O)N([C@H](C)CO)C[C@@H](C)[C@H](CN(C)C(=O)NC2CCCCC2)OCCCC[C@@H](C)O3)cc1`, the cytotoxicity call was “inactive”.
As to `C[C@@H]1CCCCO[C@H](CN(C)C(=O)Nc2ccc(C(F)(F)F)cc2)[C@@H](C)CN([C@H](C)CO)C(=O)c2cc(NS(=O)(=O)c3cccs3)ccc2O1`, the cytotoxicity call is “inactive”.
The entry for `C[C@@H]1CCCCO[C@H](CN(C)C(=O)NC2CCCCC2)[C@@H](C)CN([C@H](C)CO)C(=O)c2cc(NC(=O)CCCCCC(=O)Nc3ccccc3N)ccc2O1` is “inactive”.
With `COc1ccc(S(=O)(=O)Nc2cccc3c2O[C@H](CN(C)Cc2ccc(Oc4ccccc4)cc2)[C@@H](C)CN([C@@H](C)CO)C3=O)cc1`, the cytotoxicity call was “inactive”.
As to `Cc1cc(C(=O)Nc2cccc3c2O[C@@H](CN(C)C(=O)NC2CCCCC2)[C@H](C)CN([C@H](C)CO)C3=O)n(C)n1`, the cytotoxicity call was “inactive”.
As to `Cc1ccc(S(=O)(=O)Nc2ccc3c(c2)C(=O)N([C@@H](C)CO)C[C@H](C)[C@@H](CN(C)C(=O)Nc2cccc4ccccc24)OCCCC[C@H](C)O3)cc1`, the cytotoxicity call is “inactive”.
For `COc1ccc([C@H]2CNCCN2)cc1`, the cytotoxicity call was “inactive”.
Take `Cc1noc(C)c1NC(=O)Nc1ccc2c(c1)C(=O)N([C@@H](C)CO)C[C@H](C)[C@@H](CN(C)C(=O)NC(C)C)O2`: the cytotoxicity call is “inactive”.
`C[C@@H]1CN([C@@H](C)CO)C(=O)Cc2cc(NC(=O)NC3CCCCC3)ccc2O[C@H]1CN(C)S(=O)(=O)c1cn(C)cn1`: the cytotoxicity call is “inactive”.
With `O=C(Nc1ccc(Cl)cc1C(=O)c1ccc(Cl)cc1)c1cc(Br)ccc1NS(=O)(=O)c1ccc(Cl)cc1`, the cytotoxicity call was “active”.
In the case of `C[C@@H]1CN([C@@H](C)CO)C(=O)c2cc(NC(=O)Nc3ccccc3)ccc2O[C@H]1CN(C)Cc1ccc(-c2ccccc2)cc1`, the cytotoxicity call was “active”.
On to `COc1ccc(S(=O)(=O)Nc2ccc3c(c2)C(=O)N([C@H](C)CO)C[C@@H](C)[C@H](CN(C)Cc2ccc(Cl)c(Cl)c2)OCCCC[C@H](C)O3)cc1`, for which the cytotoxicity call is “active”.
For the molecule `C[C@@H]1CN([C@H](C)CO)C(=O)Cc2cc(NC(=O)c3ccncc3)ccc2O[C@@H]1CN(C)Cc1ccc(-c2ccccc2)cc1`, the cytotoxicity call was “active”.
Regarding `C[C@H](CO)N1C[C@H](C)[C@@H](CN(C)CC2CCCCC2)OCCCC[C@H](C)Oc2ccc(NC(=O)Nc3ccccc3)cc2C1=O`, the cytotoxicity call was “inactive”.
Take `COc1ccccc1C(=O)Nc1ccc2c(c1)C(=O)N(C)[C@@H]1CC[C@H](CC(=O)NCCc3ccncc3)O[C@@H]1CO2`: the cytotoxicity call was “inactive”.
In the case of `C[C@@H]1CCCCO[C@@H](CN(C)Cc2ccccc2)[C@H](C)CN([C@@H](C)CO)C(=O)c2cc(NC(=O)Nc3ccc(F)cc3)ccc2O1`, the cytotoxicity call was “inactive”.
The entry for `OCc1ccccc1O[C@@H]1O[C@H](CO)[C@@H](O)[C@H](O)[C@H]1O` is “inactive”; for `Cc1cccc(S(=O)(=O)N2C[C@@H](O)COC[C@@H]3O[C@H](CC(=O)N4CCN(C)CC4)CC[C@H]32)c1` it is “inactive”.
As to `COc1ccc(S(=O)(=O)Nc2ccc3c(c2)[C@@H]2C[C@H](CC(=O)NCC4CC4)O[C@@H](CO)[C@@H]2O3)cc1`, the cytotoxicity call was “inactive”.
Consider `C[C@@H]1CCCCO[C@H](CN(C)C(=O)c2ccccc2)[C@@H](C)CN([C@H](C)CO)C(=O)c2cc(NS(=O)(=O)c3ccc(Cl)cc3)ccc2O1`, for which the cytotoxicity call was “inactive”.
Turning to `CCNC(=O)C[C@H]1CC[C@H]2[C@@H](COC[C@@H](O)CN2C(=O)Nc2c(C)noc2C)O1`, the cytotoxicity call was “inactive”.
As to `C[C@H](CO)N1C[C@H](C)[C@@H](CN(C)Cc2ccc3c(c2)OCO3)OCCCC[C@H](C)Oc2ccc(NS(=O)(=O)c3ccc(Cl)cc3)cc2C1=O`, the cytotoxicity call was “inactive”.
`COC1=CC(=O)C(O)=CC1=CC=Cc1ccccc1`: the cytotoxicity call was “active”.
Turning to `C[C@H](CO)N1C[C@H](C)[C@H](CN(C)Cc2ccc(C(F)(F)F)cc2)Oc2ccc(NC(=O)C3CCCCC3)cc2CC1=O`, the cytotoxicity call was “inactive”.
With `CCCc1nn(C)c2c(=O)[nH]c(-c3cc(S(=O)(=O)N4CCN(C)CC4)ccc3OCC)nc12.O=C(O)CC(O)(CC(=O)O)C(=O)O`, the cytotoxicity call was “active”.
Take `COCC(=O)Nc1ccc2c(c1)C(=O)N(C)[C@H]1CC[C@@H](CC(=O)N3CCc4ccccc4C3)O[C@@H]1CO2`: the cytotoxicity call was “inactive”.
Take `Cc1noc(C)c1NC(=O)Nc1ccc2c(c1)C(=O)N([C@@H](C)CO)C[C@@H](C)[C@H](CN(C)S(=O)(=O)c1cccs1)OCCCC[C@H](C)O2`: the cytotoxicity call was “inactive”.
With `COc1ccc(NC(=O)Nc2ccc3c(c2)C(=O)N([C@@H](C)CO)C[C@@H](C)[C@H](CN(C)CC2CCCCC2)OCCCC[C@@H](C)O3)cc1`, the cytotoxicity call is “inactive”.
As for `C[C@@H]1CN([C@@H](C)CO)C(=O)Cc2cc(NC(=O)Nc3cccc4ccccc34)ccc2O[C@@H]1CN(C)C(=O)Nc1ccc(C(F)(F)F)cc1`, the cytotoxicity call is “inactive”.
For `C[C@@H]1CN([C@H](C)CO)C(=O)c2cccc(NC(=O)c3ccncc3)c2O[C@@H]1CN(C)S(=O)(=O)c1cccs1`, the cytotoxicity call was “active”.
Regarding `C[C@@H]1CN([C@@H](C)CO)C(=O)c2cc(NC(=O)Nc3ccc4c(c3)OCO4)ccc2O[C@@H]1CN(C)Cc1ccc(C(F)(F)F)cc1`, the cytotoxicity call is “inactive”.
On to `COCc1cn(CC[C@@H]2CC[C@H](NC(=O)CCN3CCCCC3)[C@@H](CO)O2)nn1`, for which the cytotoxicity call is “inactive”.
The entry for `CC(C)N1C[C@H](C)[C@@H](CN(C)Cc2ccc(Oc3ccccc3)cc2)Oc2c(cccc2-c2nn[nH]n2)C1=O` is “inactive”; for `CC(/C=C/C(=O)NO)=C\c1ccccc1OCc1cn(CC(=O)N2CCN(c3ccccc3)CC2)nn1` it is “inactive”.
Consider `COc1ccc(CN(C)C[C@H]2Oc3ccc(NC(=O)Nc4ccc(C(F)(F)F)cc4)cc3C(=O)N([C@H](C)CO)C[C@H]2C)cc1`, for which the cytotoxicity call is “active”.
With `COc1ccc(NC(=O)Nc2ccc3c(c2)C(=O)N([C@H](C)CO)C[C@@H](C)[C@H](CN(C)Cc2ccc(Cl)c(Cl)c2)O3)cc1`, the cytotoxicity call is “inactive”.
The entry for `C[C@@H]1CN([C@@H](C)CO)C(=O)c2cc(NC(=O)Cc3cn(C)c4ccccc34)ccc2O[C@@H]1CN(C)Cc1ccc(-c2ccccc2)cc1` is “active”; for `C[C@@H]1CCCCO[C@@H](CN(C)S(=O)(=O)c2ccc(Cl)cc2)[C@H](C)CN([C@H](C)CO)C(=O)c2cc(NC(=O)CCC(F)(F)F)ccc2O1` it is “active”; for `C[C@H]1CCCCO[C@@H](CN(C)S(=O)(=O)c2ccc(Cl)cc2)[C@@H](C)CN([C@@H](C)CO)C(=O)c2cc(NC(=O)CCC(F)(F)F)ccc2O1` it is “inactive”.
Under `CN1C(=O)c2cc(NC(=O)c3ccc(C(F)(F)F)cc3)ccc2OC[C@@H]2O[C@H](CC(=O)NC3Cc4ccccc4C3)CC[C@H]21` stands “inactive”; under `C[C@H]1CN([C@@H](C)CO)C(=O)c2cccc(NC(=O)c3nc4ccccc4s3)c2O[C@@H]1CN(C)C(=O)Nc1cccc2ccccc12`, “inactive”.
Consider `COc1ccc(NC(=O)N(C)C[C@@H]2OCCCC[C@@H](C)Oc3ccc(NC(=O)Nc4cccc5ccccc45)cc3C(=O)N([C@@H](C)CO)C[C@@H]2C)cc1`, for which the cytotoxicity call was “inactive”.
As for `c1ccc2c([C@@H]3CCCN3)cccc2c1`, the cytotoxicity call is “inactive”.
In the case of `C[C@H]1CN([C@@H](C)CO)C(=O)Cc2cc(NC(=O)C3CC3)ccc2O[C@@H]1CN(C)S(=O)(=O)c1cn(C)cn1`, the cytotoxicity call is “inactive”.
In the case of `C=CC[C@H](CC(=O)N(CCO)Cc1ccccc1)C(=O)N[C@@H](COC(=O)[C@H](CC=C)CC(=O)OC(C)(C)C)Cc1c[nH]c2ccccc12`, the cytotoxicity call was “inactive”.
For the molecule `C[C@H]1CN([C@@H](C)CO)C(=O)Cc2cc(NC(=O)Nc3cccc(C(F)(F)F)c3)ccc2O[C@H]1CN(C)S(=O)(=O)c1ccc(Cl)cc1`, the cytotoxicity call is “active”.
Take `COc1ccc(S(=O)(=O)N(C)C[C@H]2OCCCC[C@H](C)Oc3ccc(NC(=O)Nc4ccc(C(F)(F)F)cc4)cc3C(=O)N([C@@H](C)CO)C[C@H]2C)cc1`: the cytotoxicity call is “inactive”.
Under `Cl.Cl.O=C1c2c(O)ccc(O)c2C(=O)c2c(NCCNCCO)ccc(NCCNCCO)c21` stands “active”; under `O=C(C[C@H]1C=C[C@@H](NC(=O)CN2CCOCC2)[C@@H](CO)O1)NCCc1ccccc1`, “inactive”.
As for `CC(C)NC(=O)Nc1ccc2c(c1)CC(=O)N([C@@H](C)CO)C[C@@H](C)[C@H](CN(C)Cc1ccc(Oc3ccccc3)cc1)O2`, the cytotoxicity call is “inactive”.
Regarding `CC(=O)NCCCC[C@@H]1NC(=O)[C@H]2C[C@@H](C(=O)NCCCCCCN(C)C)[C@@H](c3ccc(O)cc3)N2C1=O`, the cytotoxicity call was “inactive”.
Turning to `CCC(C)C1OC2(C=CC1C)CC1CC(CC=C(C)C(OC3CC(OC)C(OC4CC(OC)C(NC(C)=O)C(C)O4)C(C)O3)C(C)C=CC=C3COC4C(O)C(C)=CC(C(=O)O1)C34O)O2` (stereo not drawn), the cytotoxicity call is “inactive”.
For the molecule `C[C@@H]1CCCCO[C@H](CN(C)S(=O)(=O)c2ccc(Cl)cc2)[C@@H](C)CN([C@@H](C)CO)C(=O)c2cc(NC(=O)C3CCCCC3)ccc2O1`, the cytotoxicity call was “inactive”.
For the molecule `CO/N=C(\C(=O)N[C@@H]1C(=O)N2C(C(=O)O)=C(CSC(=O)c3ccco3)CS[C@H]12)c1csc(N)n1`, the cytotoxicity call was “inactive”.
With `COCCCN(C[C@]1(O)CC[C@H]2C3=CC=C4C[C@@H](O)CC[C@]4(C)[C@@H]3CC[C@@]21C)C(=O)O[C@H]1C[C@@H](C)CC[C@@H]1C(C)C`, the cytotoxicity call is “inactive”.
Consider `C[C@@H]1CN([C@H](C)CO)C(=O)c2cccc(NS(=O)(=O)c3ccccc3)c2O[C@H]1CN(C)S(=O)(=O)c1cccs1`, for which the cytotoxicity call is “inactive”.
For the molecule `C[C@H]1COC(=O)[C@H](Cc2ccc(F)cc2)CC=CC[C@@H](CC(=O)N[C@H](CO)Cc2ccccc2)C(=O)N1`, the cytotoxicity call was “inactive”.
`COCCOC(=O)C1=C(C)NC(C)=C(C(=O)OCC=Cc2ccccc2)C1c1cccc([N+](=O)[O-])c1` (stereo not drawn): the cytotoxicity call is “active”.
In the case of `COCCOC(=O)N1C(=O)[C@@]2(c3cc(C#CC4=CCCCC4)ccc31)[C@H](C(=O)N1CCc3cc(OC)c(OC)cc3C1)[C@H]1C(=O)O[C@H](c3ccccc3)[C@H](c3ccccc3)N1[C@@H]2c1ccc(O)cc1`, the cytotoxicity call is “inactive”.
Turning to `C[C@H](CO)N1C[C@H](C)[C@H](CN(C)Cc2ccc(Cl)c(Cl)c2)Oc2ccc(NC(=O)CCC(F)(F)F)cc2CC1=O`, the cytotoxicity call was “inactive”.
The entry for `CN(C)S(=O)(=O)N1CCN(CC(=O)Nc2ccc(Br)cc2)CC1` is “inactive”.
For `C[C@@H]1CN([C@@H](C)CO)C(=O)c2cc(NS(=O)(=O)c3cccs3)ccc2O[C@@H](C)CCCCO[C@@H]1CN(C)S(=O)(=O)c1cn(C)cn1`, the cytotoxicity call was “inactive”.
In the case of `O=C(C[C@H]1C[C@H]2c3cc(NS(=O)(=O)c4ccc(F)cc4)ccc3O[C@H]2[C@H](CO)O1)NCc1ccccc1`, the cytotoxicity call was “inactive”.
Under `C[C@@H]1CN([C@@H](C)CO)C(=O)Cc2cc(NC(=O)Cc3ccccc3)ccc2O[C@H]1CN(C)Cc1ccc(-c2ccccc2)cc1` stands “inactive”.
